From the supplement of paper PMC11732987, “Enantioselective OTUD7B fragment discovery through chemoproteomics screening and high-throughput optimisation” (Communications Chemistry, 2025)
Values without a mark were called inactive.

Experiments:
Experiment in all cases: log2 ratio of Biotin-Ahx-Ub-VS probe labelling (compound/DMSO); higher = less target engagement, active = hit call of the paper (q ≤ 0.05, log2 ratio ≤ -1)
Settings in all cases: treatment time: 3 h
[1] = compound: CN(Cc1cccc(Br)c1)C(=O)CCl
Summary of the method: (§1)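 HEK293T lysate (495 µg per sample, in Tris/CHAPS/IGEPAL buffer with protease inhibitors) was treated in triplicate with compound at 50 or 200 µM or with DMSO for 3 h. It was then treated with Biotin-Ahx-Ub-VS (0.5 µM final) for 1 h. Labelled DUBs were NeutrAvidin-enriched, digested with LysC and trypsin, and run by diaPASEF LC-MS/MS. Median-normalised label-free quantities gave average log2 ratios compound/DMSO by unpaired t-test, using proteins with ≥2 unique peptides.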

[2] = compound: CN(Cc1ccccc1)C(=O)CCl
Summary of the method: as §1

[3] = compound: COc1ccc(CN(C)C(=O)CCl)cc1
Summary of the method: as §1

[4] = compound: COc1cccc(CN(CCCc2ccccc2)C(=O)CCl)c1
Summary of the method: as §1

[5] = compound: ClCC(=O)N1CCc2cc(Cl)c(Cl)cc2C1
Summary of the method: as §1

[6] = compound: ClCC(=O)N1CCc2nc(ncc2C1)-c1ccccc1
Summary of the method: as §1

[7] = compound: ClCC(=O)N1CCc2nocc2C1
Summary of the method: as §1

[8] = compound: ClCC(=O)N1CCc2scc(Br)c2C1
Summary of the method: as §1

[9] = compound: ClCC(=O)NC(C1CCCC1)c1cccs1
Summary of the method: as §1

[10] = compound: ClCC(=O)NC1CCCc2ccccc12
Summary of the method: as §1

[11] = compound: ClCC(=O)NC1CCOc2ccc(Cl)cc12
Summary of the method: as §1

[12] = compound: ClCC(=O)NC1CCSc2ccccc12
Summary of the method: as §1

[13] = compound: ClCC(=O)N[C@H]1CCCc2ccccc12
Summary of the method: as §1

[14] = compound: Fc1ccc(N2CCN(c3nc4c(CN(C(CCl)=O)CC4)cn3)CC2)cc1.Cl.Cl
Summary of the method: as §1

[15] = compound: CN(Cc1cccc(OCc2ccccc2C)c1)C(=O)CCl
Summary of the method: as §1

Chain of UniProt O94966 (O94966 whole entry): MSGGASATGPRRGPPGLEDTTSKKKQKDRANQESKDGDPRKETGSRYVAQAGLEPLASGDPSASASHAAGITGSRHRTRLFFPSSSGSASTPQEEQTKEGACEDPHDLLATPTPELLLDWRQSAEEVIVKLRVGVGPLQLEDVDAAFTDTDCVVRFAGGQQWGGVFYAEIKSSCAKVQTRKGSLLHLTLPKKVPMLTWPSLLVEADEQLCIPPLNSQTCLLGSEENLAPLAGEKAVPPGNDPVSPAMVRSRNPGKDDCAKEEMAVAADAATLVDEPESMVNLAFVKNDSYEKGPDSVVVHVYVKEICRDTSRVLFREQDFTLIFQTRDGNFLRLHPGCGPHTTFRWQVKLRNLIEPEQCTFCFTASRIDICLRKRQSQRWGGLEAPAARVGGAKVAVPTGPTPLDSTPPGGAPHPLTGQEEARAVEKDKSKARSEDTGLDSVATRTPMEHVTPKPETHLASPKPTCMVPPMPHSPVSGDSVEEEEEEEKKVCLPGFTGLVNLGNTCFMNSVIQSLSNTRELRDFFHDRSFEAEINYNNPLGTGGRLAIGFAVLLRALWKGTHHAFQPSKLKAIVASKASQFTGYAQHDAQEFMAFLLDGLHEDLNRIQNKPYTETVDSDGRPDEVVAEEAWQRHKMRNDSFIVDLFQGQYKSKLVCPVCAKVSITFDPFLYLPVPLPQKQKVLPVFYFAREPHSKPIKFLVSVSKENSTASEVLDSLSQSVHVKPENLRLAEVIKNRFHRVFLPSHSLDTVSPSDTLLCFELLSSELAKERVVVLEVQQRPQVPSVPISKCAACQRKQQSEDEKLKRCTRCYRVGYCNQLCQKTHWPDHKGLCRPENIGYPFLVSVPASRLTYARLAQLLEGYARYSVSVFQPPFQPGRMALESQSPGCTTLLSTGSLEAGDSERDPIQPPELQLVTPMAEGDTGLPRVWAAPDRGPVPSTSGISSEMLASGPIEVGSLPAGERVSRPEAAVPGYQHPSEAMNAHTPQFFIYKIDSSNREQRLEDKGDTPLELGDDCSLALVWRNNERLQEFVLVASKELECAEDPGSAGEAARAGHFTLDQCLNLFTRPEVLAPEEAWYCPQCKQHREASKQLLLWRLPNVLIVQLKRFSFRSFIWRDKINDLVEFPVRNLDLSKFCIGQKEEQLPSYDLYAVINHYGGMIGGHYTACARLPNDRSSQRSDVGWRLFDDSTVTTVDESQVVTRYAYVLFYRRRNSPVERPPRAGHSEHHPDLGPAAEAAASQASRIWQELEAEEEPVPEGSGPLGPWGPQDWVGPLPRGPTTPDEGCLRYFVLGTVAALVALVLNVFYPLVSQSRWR
Chain of UniProt Q92560 (Q92560 whole entry): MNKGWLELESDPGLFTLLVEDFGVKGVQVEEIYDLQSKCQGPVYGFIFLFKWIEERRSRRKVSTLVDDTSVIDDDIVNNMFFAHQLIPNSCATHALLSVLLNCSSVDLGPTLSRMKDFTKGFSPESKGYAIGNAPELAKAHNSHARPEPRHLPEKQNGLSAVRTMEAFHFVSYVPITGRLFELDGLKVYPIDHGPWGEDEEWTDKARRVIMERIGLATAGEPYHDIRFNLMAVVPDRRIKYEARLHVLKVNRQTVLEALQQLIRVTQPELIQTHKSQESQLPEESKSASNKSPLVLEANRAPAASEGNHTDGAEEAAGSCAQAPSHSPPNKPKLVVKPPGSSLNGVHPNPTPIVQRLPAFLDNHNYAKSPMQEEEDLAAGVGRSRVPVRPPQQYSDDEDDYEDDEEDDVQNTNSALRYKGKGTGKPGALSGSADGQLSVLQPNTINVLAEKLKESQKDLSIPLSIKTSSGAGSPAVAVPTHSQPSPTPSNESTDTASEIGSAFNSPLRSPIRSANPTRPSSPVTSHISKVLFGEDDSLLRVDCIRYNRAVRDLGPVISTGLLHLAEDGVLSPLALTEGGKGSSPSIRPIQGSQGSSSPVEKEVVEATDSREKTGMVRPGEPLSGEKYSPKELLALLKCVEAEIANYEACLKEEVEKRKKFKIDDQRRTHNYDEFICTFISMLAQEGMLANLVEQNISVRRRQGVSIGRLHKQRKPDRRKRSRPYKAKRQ
Chain of UniProt P09936 (P09936 whole entry, looked up): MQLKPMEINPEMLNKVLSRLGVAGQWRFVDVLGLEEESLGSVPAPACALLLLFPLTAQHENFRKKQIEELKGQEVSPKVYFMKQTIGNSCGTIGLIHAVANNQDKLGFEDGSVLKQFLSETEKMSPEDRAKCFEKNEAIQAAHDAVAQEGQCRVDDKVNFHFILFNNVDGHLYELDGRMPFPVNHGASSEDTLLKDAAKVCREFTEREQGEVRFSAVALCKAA
Chain of UniProt P40818 (P40818 whole entry): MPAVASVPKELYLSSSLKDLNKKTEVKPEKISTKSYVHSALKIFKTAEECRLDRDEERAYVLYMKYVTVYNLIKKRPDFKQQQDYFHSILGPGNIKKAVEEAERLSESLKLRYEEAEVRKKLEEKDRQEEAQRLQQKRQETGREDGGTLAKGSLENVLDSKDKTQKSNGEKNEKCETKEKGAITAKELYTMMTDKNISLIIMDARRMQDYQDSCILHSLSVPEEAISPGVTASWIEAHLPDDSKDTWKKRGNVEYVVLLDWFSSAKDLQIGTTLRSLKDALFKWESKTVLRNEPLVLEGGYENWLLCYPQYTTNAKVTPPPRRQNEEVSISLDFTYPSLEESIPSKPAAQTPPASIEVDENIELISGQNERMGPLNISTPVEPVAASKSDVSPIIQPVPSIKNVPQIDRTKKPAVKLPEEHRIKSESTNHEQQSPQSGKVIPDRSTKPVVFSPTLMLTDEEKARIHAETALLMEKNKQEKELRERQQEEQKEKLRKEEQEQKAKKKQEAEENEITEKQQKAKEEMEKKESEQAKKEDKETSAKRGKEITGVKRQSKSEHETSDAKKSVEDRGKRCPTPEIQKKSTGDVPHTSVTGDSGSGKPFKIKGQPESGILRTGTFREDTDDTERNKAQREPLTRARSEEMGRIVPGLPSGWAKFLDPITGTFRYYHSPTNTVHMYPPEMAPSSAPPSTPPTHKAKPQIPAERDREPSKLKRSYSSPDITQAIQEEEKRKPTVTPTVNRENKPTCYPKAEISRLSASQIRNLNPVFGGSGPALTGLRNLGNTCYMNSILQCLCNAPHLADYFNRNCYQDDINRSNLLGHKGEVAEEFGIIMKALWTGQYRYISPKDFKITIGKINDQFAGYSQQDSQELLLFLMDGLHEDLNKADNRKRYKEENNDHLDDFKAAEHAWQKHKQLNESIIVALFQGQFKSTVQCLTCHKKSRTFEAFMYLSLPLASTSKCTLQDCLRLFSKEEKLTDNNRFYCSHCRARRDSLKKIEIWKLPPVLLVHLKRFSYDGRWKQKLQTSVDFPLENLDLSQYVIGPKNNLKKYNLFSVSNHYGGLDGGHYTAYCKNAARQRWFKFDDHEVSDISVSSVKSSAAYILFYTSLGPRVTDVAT
Chain of UniProt P54252 (P54252 whole entry): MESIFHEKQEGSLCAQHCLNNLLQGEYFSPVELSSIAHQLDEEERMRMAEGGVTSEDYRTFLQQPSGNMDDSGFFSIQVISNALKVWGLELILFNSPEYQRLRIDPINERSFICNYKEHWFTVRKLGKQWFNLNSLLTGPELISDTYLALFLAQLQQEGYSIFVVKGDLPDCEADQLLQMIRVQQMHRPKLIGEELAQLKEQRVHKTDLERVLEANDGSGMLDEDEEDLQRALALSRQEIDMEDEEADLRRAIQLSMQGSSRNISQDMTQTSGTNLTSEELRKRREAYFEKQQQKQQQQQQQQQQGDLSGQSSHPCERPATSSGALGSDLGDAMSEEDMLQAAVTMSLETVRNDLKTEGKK

Target | log2 ratio of Biotin-Ahx-Ub-VS probe labelling ([1]; compound concentration: 50uM) | log2 ratio of Biotin-Ahx-Ub-VS probe labelling ([1]; compound concentration: 200uM) | log2 ratio of Biotin-Ahx-Ub-VS probe labelling ([2]; compound concentration: 50uM) | log2 ratio of Biotin-Ahx-Ub-VS probe labelling ([2]; compound concentration: 200uM) | log2 ratio of Biotin-Ahx-Ub-VS probe labelling ([3]; compound concentration: 50uM) | log2 ratio of Biotin-Ahx-Ub-VS probe labelling ([3]; compound concentration: 200uM) | log2 ratio of Biotin-Ahx-Ub-VS probe labelling ([4]; compound concentration: 50uM) | log2 ratio of Biotin-Ahx-Ub-VS probe labelling ([4]; compound concentration: 200uM) | log2 ratio of Biotin-Ahx-Ub-VS probe labelling ([5]; compound concentration: 50uM) | log2 ratio of Biotin-Ahx-Ub-VS probe labelling ([5]; compound concentration: 200uM) | log2 ratio of Biotin-Ahx-Ub-VS probe labelling ([6]; compound concentration: 50uM) | log2 ratio of Biotin-Ahx-Ub-VS probe labelling ([6]; compound concentration: 200uM) | log2 ratio of Biotin-Ahx-Ub-VS probe labelling ([7]; compound concentration: 50uM) | log2 ratio of Biotin-Ahx-Ub-VS probe labelling ([7]; compound concentration: 200uM) | log2 ratio of Biotin-Ahx-Ub-VS probe labelling ([8]; compound concentration: 50uM) | log2 ratio of Biotin-Ahx-Ub-VS probe labelling ([8]; compound concentration: 200uM) | log2 ratio of Biotin-Ahx-Ub-VS probe labelling ([9]; compound concentration: 50uM) | log2 ratio of Biotin-Ahx-Ub-VS probe labelling ([9]; compound concentration: 200uM) | log2 ratio of Biotin-Ahx-Ub-VS probe labelling ([10]; compound concentration: 50uM) | log2 ratio of Biotin-Ahx-Ub-VS probe labelling ([10]; compound concentration: 200uM) | log2 ratio of Biotin-Ahx-Ub-VS probe labelling ([11]; compound concentration: 50uM) | log2 ratio of Biotin-Ahx-Ub-VS probe labelling ([11]; compound concentration: 200uM) | log2 ratio of Biotin-Ahx-Ub-VS probe labelling ([12]; compound concentration: 50uM) | log2 ratio of Biotin-Ahx-Ub-VS probe labelling ([12]; compound concentration: 200uM) | log2 ratio of Biotin-Ahx-Ub-VS probe labelling ([13]; compound concentration: 50uM) | log2 ratio of Biotin-Ahx-Ub-VS probe labelling ([13]; compound concentration: 200uM) | log2 ratio of Biotin-Ahx-Ub-VS probe labelling ([14]; compound concentration: 50uM) | log2 ratio of Biotin-Ahx-Ub-VS probe labelling ([14]; compound concentration: 200uM) | log2 ratio of Biotin-Ahx-Ub-VS probe labelling ([15]; compound concentration: 50uM) | log2 ratio of Biotin-Ahx-Ub-VS probe labelling ([15]; compound concentration: 200uM)
USP19 (UniProt O94966) | -0.419 | -1.2 (active) | -0.372 | -0.827 | -0.301 | -0.572 | -0.64 | -1.37 (active) | -0.948 | -3.11 (active) | -0.512 | -2.01 (active) | -0.407 | -1.17 (active) | -0.747 | -2.35 (active) | -0.0897 | -0.299 | -0.205 | -0.219 | -0.252 | -0.38 | -0.00658 | -0.393 | -0.0565 | -0.411 | -1.25 (active) | -3.86 (active) | – | –
ATXN3 (UniProt P54252) | -0.252 | -0.624 | -0.361 | -0.872 | -0.229 | -0.842 | -0.391 | -0.729 | -0.915 | -2.63 (active) | -0.221 | -1.26 (active) | -0.325 | -1.08 (active) | -0.485 | -1.78 (active) | 0.0786 | -0.141 | -0.0534 | -0.164 | -0.0955 | -0.25 | 0.24 | -0.293 | -0.316 | -0.596 | -0.648 | -2.72 (active) | – | –
BAP1 (UniProt Q92560) | -0.773 | -2.12 (active) | -0.833 | -2.17 (active) | -0.731 | -1.9 (active) | -1.04 (active) | -3.18 (active) | -0.373 | -1.76 (active) | -0.341 | -1.91 (active) | -0.448 | -1.16 (active) | -0.426 | -1.68 (active) | -0.924 | -2.92 (active) | -0.474 | -1.23 (active) | -1.05 (active) | -2.38 (active) | -0.619 | -2.44 (active) | -0.684 | -1.69 (active) | -0.262 | -1.91 (active) | -1.42 (active) | -3.08 (active)
UCHL1 (UniProt P09936) | -0.0723 | 0.424 | -0.373 | -0.192 | -0.293 | 0.0271 | 0.0165 | 0.0676 | 0.153 | -0.0523 | 0.109 | -0.0372 | -0.379 | -0.3 | -0.0189 | -0.0895 | -0.0993 | -0.00199 | -0.0609 | 0.151 | -0.516 | -0.228 | 0.0655 | -0.146 | -0.0596 | -0.223 | 0.0885 | -0.474 | – | –
USP34 (UniProt Q70CQ2) | 0.504 | 0.192 | 0.682 | -0.913 | 0.746 | -0.399 | -0.287 | -0.935 | -0.17 | -1.47 (active) | 0.583 | -0.403 | 0.31 | -0.0396 | 0.689 | -0.0731 | -0.0579 | -0.14 | -0.752 | -0.268 | 0.178 | 0.0865 | -0.0836 | -0.557 | -0.0266 | 0.046 | -0.25 | -0.554 | – | –
USP8 (UniProt P40818) | -0.123 | -0.132 | -0.346 | -0.338 | -0.306 | -0.187 | -0.167 | -0.253 | 0.0209 | -0.351 | -0.00835 | -0.371 | -0.247 | -0.347 | -0.126 | -0.311 | -0.0892 | -0.0187 | -0.193 | -0.0275 | -0.286 | -0.268 | 0.0453 | -0.166 | -0.0844 | -0.245 | -0.136 | -0.61 | -0.488 | -0.321
